# Source: PubChem BioAssay
# Unmarked numbers belong to inactive results. Entries that show only a call come without a potency. For some assays here: Potency and affinity values are given separately. Activity calls are given as the source filed them. Unless noted, the rule behind the calls is not given here.
# Experiments:
# [1] = antimalarial activity against Dd2 strain (AID 2302;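 active = growth inhibition above 50% at the single 2 µM test dose, taken to imply half-maximal potency below 2 µM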); details: P. falciparum Dd2 in RBCs, LDH growth readout, 72 h; at 2 µM; hits give high values
# [2] = HepG2 cytotoxicity, primary screen, cytotoxicity control for P. falciparum antimalarial project, cell-based, ATP luminescence (AID 2303;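 active = inhibition above 50%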); details: HepG2 viability, 24-48 h, at 10 µM, hits give high values
# [3] = molecular target: L-lactate dehydrogenase (Plasmodium falciparum (isolate CDC / Honduras)) (UniProt Q27743); assay: PfLDH activity inhibition – cell lysate, 3D7 strain, counter-screen for P. falciparum growth inhibition project (AID 2304); details: P. falciparum 3D7 crude extract, LDH APAD/NBT absorbance; at 2 µM; hits give high values
# [4] = inhibition of 3D7 malaria parasite growth – strain 3D7 (AID 2306); details: P. falciparum 3D7 erythrocytic growth, LDH absorbance, 72 h; at 2 µM; hits give high values
# [5] = molecular target: Calcium-dependent protein kinase 1 (Plasmodium falciparum (isolate 3D7)) (UniProt P62344); assay: PfCDPK1 kinase inhibitors, biochemical, TCAMS library (AID 1159585; cut-off not given, nearly all actives have IC50 up to about 0.98 µM;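 note: inhibitors leave more ATP so luminescence rises with inhibition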); details: recombinant PfCDPK1, Kinase-Glo ATP depletion luminescence
# [6] = molecular target: Plasmodium falciparum protein kinase 6 (PK6, PF3D7_1337100) (UniProt Q8IDW1); assay: PfPK6 kinase inhibitors, biochemical, TCAMS library (AID 1159586); details: recombinant PfPK6, Kinase-Glo ATP depletion luminescence
# [7] = molecular target: Protein kinase 7 (PK7), Plasmodium falciparum 3D7 (PF3D7_0213400) (UniProt Q7YTF7); assay: inhibition of Plasmodium PK7 catalytic activity – biochemical, TCAMS antimalarial set, Kinase-Glo luminescence (AID 1159587); details: recombinant PfPK7, Kinase-Glo ATP depletion luminescence
# [8] = molecular target: Calcium-dependent protein kinase 4 (Plasmodium falciparum (isolate 3D7)) (UniProt Q8IBS5); assay: PfCDPK4 kinase inhibitors, biochemical, TCAMS library (AID 1159588; cut-off not given, nearly all actives have IC50 up to about 0.91 µM); details: recombinant PfCDPK4, Kinase-Glo ATP depletion luminescence
# Chain of Calcium-dependent protein kinase 4 (Plasmodium falciparum (isolate 3D7)) (Q8IBS5 whole entry, looked up): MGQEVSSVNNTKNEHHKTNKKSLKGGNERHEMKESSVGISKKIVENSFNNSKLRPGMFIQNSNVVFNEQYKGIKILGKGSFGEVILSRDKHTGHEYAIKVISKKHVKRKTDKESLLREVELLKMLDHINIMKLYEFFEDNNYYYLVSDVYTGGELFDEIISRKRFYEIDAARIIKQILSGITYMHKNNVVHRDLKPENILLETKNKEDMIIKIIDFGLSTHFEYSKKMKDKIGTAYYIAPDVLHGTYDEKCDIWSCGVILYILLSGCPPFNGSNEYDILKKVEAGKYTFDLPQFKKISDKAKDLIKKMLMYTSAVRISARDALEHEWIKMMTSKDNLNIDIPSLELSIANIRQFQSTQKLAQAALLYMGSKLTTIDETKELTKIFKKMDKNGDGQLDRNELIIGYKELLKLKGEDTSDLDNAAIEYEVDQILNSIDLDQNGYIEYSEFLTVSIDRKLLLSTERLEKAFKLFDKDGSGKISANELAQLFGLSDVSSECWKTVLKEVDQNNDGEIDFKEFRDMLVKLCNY
# Chain of Plasmodium falciparum protein kinase 6 (PK6, PF3D7_1337100) (Q8IDW1 1-305): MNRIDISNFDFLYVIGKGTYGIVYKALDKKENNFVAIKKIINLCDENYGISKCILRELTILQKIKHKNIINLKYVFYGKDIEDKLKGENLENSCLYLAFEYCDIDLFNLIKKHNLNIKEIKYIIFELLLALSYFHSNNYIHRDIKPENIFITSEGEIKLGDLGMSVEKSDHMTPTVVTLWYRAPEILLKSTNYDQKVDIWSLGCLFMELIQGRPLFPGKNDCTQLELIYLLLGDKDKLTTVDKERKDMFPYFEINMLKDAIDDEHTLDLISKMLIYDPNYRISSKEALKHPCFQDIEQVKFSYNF
# Chain of Calcium-dependent protein kinase 1 (Plasmodium falciparum (isolate 3D7)) (P62344 whole entry, looked up): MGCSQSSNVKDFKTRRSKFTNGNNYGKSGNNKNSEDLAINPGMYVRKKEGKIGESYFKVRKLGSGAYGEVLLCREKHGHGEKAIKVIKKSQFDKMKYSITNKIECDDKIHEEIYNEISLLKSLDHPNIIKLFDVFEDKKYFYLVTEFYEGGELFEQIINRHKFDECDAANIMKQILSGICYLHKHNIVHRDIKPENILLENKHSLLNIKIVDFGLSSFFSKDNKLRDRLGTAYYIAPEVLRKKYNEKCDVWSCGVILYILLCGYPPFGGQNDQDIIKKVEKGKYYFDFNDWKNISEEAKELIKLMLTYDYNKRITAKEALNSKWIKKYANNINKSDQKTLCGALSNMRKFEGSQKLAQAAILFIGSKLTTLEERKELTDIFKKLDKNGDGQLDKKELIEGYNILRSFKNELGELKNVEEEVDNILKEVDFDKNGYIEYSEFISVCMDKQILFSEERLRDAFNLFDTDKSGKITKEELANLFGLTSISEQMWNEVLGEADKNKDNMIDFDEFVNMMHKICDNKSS
# Chain of L-lactate dehydrogenase (Plasmodium falciparum (isolate CDC / Honduras)) (Q27743 whole entry, looked up): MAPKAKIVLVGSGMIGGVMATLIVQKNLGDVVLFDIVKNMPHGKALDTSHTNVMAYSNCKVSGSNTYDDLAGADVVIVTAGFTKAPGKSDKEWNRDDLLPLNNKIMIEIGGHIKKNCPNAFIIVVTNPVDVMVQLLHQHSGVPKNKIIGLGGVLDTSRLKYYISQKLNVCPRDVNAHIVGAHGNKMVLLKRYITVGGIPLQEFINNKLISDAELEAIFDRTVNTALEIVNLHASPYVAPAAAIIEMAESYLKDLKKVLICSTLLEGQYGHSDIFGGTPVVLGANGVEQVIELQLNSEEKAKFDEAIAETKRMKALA
# Chain of Protein kinase 7 (PK7), Plasmodium falciparum 3D7 (PF3D7_0213400) (Q7YTF7 1-343): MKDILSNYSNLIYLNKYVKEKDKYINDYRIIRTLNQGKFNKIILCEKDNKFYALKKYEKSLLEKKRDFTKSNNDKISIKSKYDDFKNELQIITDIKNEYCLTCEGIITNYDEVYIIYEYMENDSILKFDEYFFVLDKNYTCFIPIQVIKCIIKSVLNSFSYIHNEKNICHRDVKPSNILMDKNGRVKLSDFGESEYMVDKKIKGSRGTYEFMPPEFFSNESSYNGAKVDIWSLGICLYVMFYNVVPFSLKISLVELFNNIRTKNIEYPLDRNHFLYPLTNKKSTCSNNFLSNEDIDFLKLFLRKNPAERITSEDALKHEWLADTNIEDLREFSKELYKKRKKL
Structure (SMILES),growth inhibition [1],inhibition [2],inhibition [3] [%],growth inhibition [4],outcome [5],outcome [6],outcome [7],outcome [8]
CCCC(C)Nc1nc(C)cc(N[C@@H](CC(C)C)C(=O)NC2CCCC2)n1 (stereo not given in full),22%,6%,-2,85% (active),inactive,inactive,inactive,inactive
O=C(Cc1cnc[nH]1)Nc1cccc(-c2cccc(-c3nc4ccccc4[nH]3)c2)c1,60% (active),24%,-2,97% (active),inactive,inactive,inactive,inactive
Cn1nc(-c2ccccc2F)c2cc(C(=O)Nc3cccnc3)sc21,82% (active),5%,3,92% (active),inactive,inactive,inactive,inactive
NS(=O)(=O)c1cccc(Br)c1,-5%,0%,0,98% (active),inactive,inactive,inactive,inactive
Clc1ccc(Cc2nc3ccccc3[nH]2)cc1Cl,2%,5%,0,98% (active),inactive,inactive,inactive,inactive
O=C(Nc1ccc(OC2CCN(Cc3ccsc3)CC2)c(Cl)c1)c1cccs1,93% (active),16%,1,94% (active),inactive,inactive,inactive,inactive
COc1ccc(NC(=O)Nc2nc3ccccc3s2)cc1N1CCN(C)CC1,22%,6%,-1,95% (active),inactive,inactive,inactive,inactive
Cc1cc(-c2ccnc(Nc3cccc(C#N)c3)n2)cc(C)c1O,54% (active),50% (active),5,88% (active),inactive,inactive,inactive,inactive
COc1ccc(S(=O)(=O)NC2CCN(CCCOc3ccnc4cc(Cl)ccc34)C2)cc1OC (stereo not given),56% (active),8%,1,91% (active),inactive,inactive,inactive,inactive
CC1(C)N=C(NC(=O)c2cc([N+](=O)[O-])cc([N+](=O)[O-])c2)N=C(N)N1OCc1cccc2ccccc12,20%,66% (active),-6,94% (active),inactive,inactive,inactive,inactive
CCN1CCN(Cc2ccc(NC(=O)c3cc4ccc5cccnc5c4[nH]3)cc2)CC1,97% (active),-3%,-3,100% (active),inactive,inactive,inactive,inactive
Cc1ccc(-c2nc(N3CCN(C(=O)c4ccco4)CC3)c3ccc(Cl)cc3n2)cc1,78% (active),17%,3,90% (active),inactive,inactive,inactive,inactive
Cc1cccc2[nH]c(-c3cccc(-c4ccc(NC(=O)Nc5ccc6c(c5)OCO6)cc4)c3)nc12,86% (active),80% (active),-3,101% (active),inactive,inactive,inactive,inactive
CN(C)c1ccc(-c2csc(C(=O)NC3CCCCN(Cc4ccc(C(C)(C)C)cc4)C3)c2)cc1 (stereo not given),55% (active),17%,4,84% (active),inactive,inactive,inactive,inactive
Cc1c(NC(=O)COc2ccc(Cl)cc2C(=O)c2cc(F)cc(C(F)(F)F)c2)ccc2ncsc12,18%,-2%,-2,86% (active),inactive,inactive,inactive,inactive
Cc1cc(NC2CCN(CC3CCCCC3)C2)nc(Nc2ccc(Cl)cc2)n1 (stereo not given),83% (active),26%,-2,98% (active),inactive,inactive,inactive,inactive
CS(=O)(=O)c1ccc(CNCc2cccc(-c3cccc(-c4nc5ccccc5[nH]4)c3)c2)cc1,47%,3%,-7,101% (active),inactive,inactive,inactive,inactive
CC(=O)Nc1ccc(C(=O)N2CCN(c3ccnc4cc(Cl)ccc34)CC2)cc1,43%,2%,-5,93% (active),inactive,inactive,inactive,inactive
COc1ccc2nccc([C@@H](O)CN3CCC(NCc4nc5c(F)cc(F)cc5[nH]4)CC3)c2c1,64% (active),19%,0,99% (active),inactive,inactive,inactive,inactive
COc1ccc2c(NN=Cc3cccnc3)ccnc2c1,26%,3%,-4,97% (active),inactive,inactive,inactive,inactive

Structure (SMILES),growth inhibition [1],inhibition [2],inhibition [3] [%],growth inhibition [4],outcome [5],outcome [6],outcome [7],outcome [8]
CCCCN1CCN(c2cc(NS(=O)(=O)c3ccc(C(=O)Nc4ccc(C(F)(F)F)cc4)cc3)ccc2OC)CC1,20%,17%,-3,99% (active),inactive,inactive,inactive,inactive
Nc1c2ccccc2nc2cc(Cl)ccc12,86% (active),24%,-3,103% (active),inactive,inactive,inactive,inactive
c1ccc2c(c1)ncn2-c1ccnc(Nc2ccncc2)n1,80% (active),0%,-3,89% (active),inactive,inactive,inactive,inactive
CCN1CCN(Cc2c(O)ccc3c(=O)c(Oc4cc(C)cc(C)c4)c(C(F)(F)F)oc23)CC1,90% (active),6%,3,96% (active),inactive,inactive,inactive,inactive
Nc1ccc2[nH]cc(C3CCN(CC4CCC(NC(=O)/C=C/c5ccc(Cl)c(Cl)c5)CC4)CC3)c2n1 (stereo not given),93% (active),18%,1,100% (active),inactive,inactive,inactive,inactive
COc1ccc2nccc(NN=Cc3ccc(F)cc3)c2c1,54% (active),2%,-2,98% (active),inactive,inactive,inactive,inactive
CN1CCN(c2cc(-c3cccnc3)nc(-c3ccncc3)n2)CC1,89% (active),11%,1,100% (active),inactive,inactive,inactive,inactive
CN1CCN(c2ccnc3ccc(NC(=O)Nc4ccc(-c5ccncc5)c(C#N)c4)cc23)CC1,99% (active),32%,-3,101% (active),inactive,inactive,inactive,inactive
O=C(NC1CC1)c1cnc(N2CCN(Cc3c(F)cccc3Cl)CC2)c(Cl)c1,93% (active),0%,-2,93% (active),inactive,inactive,inactive,inactive
Cc1cc(Br)cnc1CCCCN=C1NC(=O)CN1C,26%,63% (active),2,95% (active),inactive,inactive,inactive,inactive
CCOC(=O)C(=CNc1ccc(Cc2cnc(N)nc2N)cc1CC)C(=O)OCC,7%,47%,1,87% (active),inactive,inactive,inactive,inactive
Cc1cccc2[nH]c(-c3ccc(-c4cccc(NC(=O)C(C)CN5CCN(C)CC5)c4)cc3)nc12 (stereo not given),51% (active),5%,3,98% (active),inactive,inactive,inactive,inactive
Cc1cccc(Nc2c(-c3cc(Br)ccc3O)nc3ncccn23)c1,98% (active),-2%,1,100% (active),inactive,inactive,inactive,inactive
Cc1sc(NC(=O)Cc2cccc(C(F)(F)F)c2)nc1-c1cccc(Cl)c1,95% (active),15%,-3,101% (active),inactive,inactive,inactive,inactive
Cc1cccc2[nH]c(-c3cccc(-c4cccc(NC(=O)c5cnn6cccnc56)c4)c3)nc12,17%,14%,-3,101% (active),inactive,inactive,inactive,inactive
CC(C)(C)c1ccc(CN2CCC(CNC(=O)c3cc(-c4ccccc4C(F)(F)F)cs3)C2)cc1 (stereo not given),11%,61% (active),-3,92% (active),inactive,inactive,inactive,inactive
COc1ccc(C=C2SC(=N)N(c3ccccc3OC)C2=O)cc1,95% (active),47%,3,97% (active),inactive,inactive,inactive,inactive
CCC(=O)N1CCc2cc(Br)cc(S(=O)(=O)N3CC(C)CC(C)C3)c21 (stereo not given),84% (active),5%,-3,85% (active),inactive,inactive,inactive,inactive
Oc1ccc(CCNc2nc(NCc3cccc(OCc4cccc(F)c4)c3)nc(N3CCNCC3)n2)cc1,-7%,27%,-3,86% (active),inactive,inactive,inactive,inactive
O=C(Nc1ccc(OC2CCN(Cc3ccc(F)cc3)C2)c(Cl)c1)c1ccoc1 (stereo not given),90% (active),13%,2,90% (active),inactive,inactive,inactive,inactive
